# Only some compounds are listed: those with a hit (about 5.5% of all), similar ones and a draw of the others.
# ELG1 DNA repair: blocks ELG1-dependent DNA repair in HEK293T cells; 330,000 tested, 2.3% active; HEK293T ELG1-luciferase reporter, luminescence, 16 h; DNA damage induced by 5-fluorouridine; AID 504467; Potency, µM (highest dose often 46.1 µM), without a hit: at the top dose activity change, negative = inhibition, most hits filed as inhibitors; also: potency is read from the fitted curve at half-maximal effect; nearly all actives have a fitted effect of over 55% in size
#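 5-Fluorouridine DNA damage + compound/DMSO, 2,000 cells/well, 16 h, 37 °C/5% CO2. ONE-Glo, 30 min RT, luminescence. Readout = decrease in reporter signal.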
# Giardia killer: Giardia lamblia killing. AID 540267. activity change, % at 7.66 µM, hits read low. Giardia lamblia trophozoite viability. 340,000 tested, 0.15% active; in the data active = activity change below about -80%; inconclusive = between about -30% and that limit;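 also: parasites exposed to compound for two days anaerobically before the ATP read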
#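 Trophozoites 100 cells/well + cpd; 48 hrs, 37 deg C, anaerobic. ATPLite 1-Step added, 15-30 min RT, luminescence read (ATP-based viability).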
# Coupling enz: coupling enzyme interference in Giardia aldolase counter-screen; coupling enzyme system counterscreen, AmpLite Red fluorescence; AID 2472; 290,000 tested, 0.67% active; activity change, negative = inhibition, % at 58.2 µM, hits read low; in the data active = activity change below about -30%
#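 Fluorescence at 525 nm excitation and 598 nm emission measured inhibition of the coupled detection system without aldolase. Compounds (at 57.5 uM final) were preincubated 10 min at room temperature with coupling enzyme reagent before a 20 min substrate/AmpLite Red step.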
# Sfp PPTase inh: Sfp phosphopantetheinyl transferase inhibition; 310,000 tested, 3.5% active; Potency, µM, inactives show largest response in the series, negative = inhibition, actives largely listed as inhibitors; Q9F4F7; Biochemical Sfp PPTase activity, qHTS;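 also: the enzyme is Sfp with the accession as filed and its product quenches rhodamine fluorescence; potency is read from the fitted curve at half-maximal effect; 0% = enzyme reaction without inhibitor and -100% = no enzyme wells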
#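 Fluorescence-quenching assay: 15 nM Sfp-PPTase preincubated 15 min at room temperature with compound, then 5 uM rhodamine-CoA and 12.5 uM BHQ-2-labelled YbbR peptide added. Fluorescence (ex 525/em 598 nm) read at start and after 30 min; difference gives rate.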
# An asterisk follows results filed as active; ? = inconclusive; . = no result given. Unless noted, calls follow the shape of the dose curve; as a rule, active = well fitted curve in the direction sought with a large enough effect; inconclusive = small, poorly fitted or top-dose-only effect, or another doubt; inactive = no such curve, though single readings can be large; an effect the other way counts as inactive or inconclusive. Unless noted, % is scaled to controls: 0 for no effect and ±100 for the full control effect.
SMILES,ELG1 DNA repair,Giardia killer,Coupling enz,Sfp PPTase inh
NC(=O)c1ccccc1NC(=S)NC(=O)c1ccc(Br)o1,?,-27,-1,22µM*
COC(=O)c1ccc(Nc2nnc(-c3ccc(C)c(S(=O)(=O)NCC4CCCO4)c3)c3ccccc23)cc1 (configuration not stated),?,-15,-2,9%
COC(=O)c1ccc(CN(c2ccc(C)cc2)S(=O)(=O)c2ccc3c(c2)OCCO3)o1,21µM*,-17,-3,-1%
COc1ccc2c(c1)O[C@H](c1ccc3c(c1)OCO3)[C@@H](OC(=O)NCc1ccc3c(c1)OCO3)C2=O,.,.,2,0%
O=c1cnc2cnc(Nc3ccccc3)nc2n1C[C@H]1CCCO1,.,.,1,10%
Cc1cccc(NC(=O)CN2C(=O)N/C(=C/c3ccc(C)s3)C2=O)c1,?,14,5,-20%
CCCn1nc(C(=O)NC2CC2)c2ccccc2c1=O,18%,-19,.,.
C1CSC2(N1)C1CC3CC(C1)CC2C3 (configuration not stated),19%,-18,1,35µM*
Cc1csc(N(C(=O)Cc2ccccc2F)c2ccccc2)n1,0%,-11,4,-7%
Cc1ccc(C(=O)NNC(=S)NC(=O)COc2ccccc2)cc1,2%,1,1,56µM*
O=C(COC(=O)/C=C/c1ccco1)Nc1cccc([N+](=O)[O-])c1,2%,12,6,32µM*
COc1ccc(OC)c(C2CC(=O)NC(SC)=C2C#N)c1 (configuration not stated),20%,8,2,0%
CN(Cc1ccccc1)S(=O)(=O)c1ccc(Cl)c(C(=O)NCc2cccnc2)c1,-28%,-5,.,.
CC(=O)c1cccc(NC(=O)C2CCN(S(=O)(=O)c3cccs3)CC2)c1,?,2,3,13%
Cc1ccc(CC(=O)OC(C)C(=O)NC2CCCCC2C)cc1C (configuration not stated),2%,0,.,.
COc1ccc(CCN(Cc2cccs2)S(=O)(=O)c2ccc(-n3cnnn3)cc2)cc1OC,16µM*,1,1,-9%
COc1cccc(NC(=O)c2oc3ccccc3c2NC(=O)C2CC2)c1,13µM*,5,-2,-10%
O=C(c1ccco1)N1CCN(c2ncnc3c2[nH]c2ccc(Br)cc23)CC1,23µM*,51,0,-3%
CC1CCN(S(=O)(=O)c2ccc(C(=O)Nc3nnc(-c4ccco4)o3)cc2)CC1,?,-7,8,-3%
CC(C)CN(C(=O)COC(=O)c1ccc(Br)o1)c1c(N)n(Cc2ccccc2)c(=O)[nH]c1=O,16%,7,.,.
COC(=O)c1sccc1NC(=S)N1CCC(C(N)=O)CC1,?,-5,-2,79µM*
Cc1ccc(CS(=O)Cc2ccc(C(=O)NCc3ccc(OC(C)C)cc3)o2)cc1 (configuration not stated),7.3µM*,-6,7,-4%
O=c1[nH]c(=S)[nH]c2sccc12,7%,35,-3,22µM*
O=C(Nc1ccc2[nH]c(=S)sc2c1)Nc1ccccc1F,?,-4,0,?
NC(=O)c1c(NC(=O)C2CC=CCC2C(=O)O)sc2c1CCCCC2 (configuration not stated),26%,8,6,35µM*
SMILES,ELG1 DNA repair,Giardia killer,Coupling enz,Sfp PPTase inh
CCC(CC)c1nnc(NC(=O)C2CC(=O)N(C3CCCC3)C2)s1 (configuration not stated),-7%,-1,0,50µM*
Cc1[nH]nc(SCC(=O)N2CCC(C)CC2)c1[N+](=O)[O-],26%,-15,0,89µM*
Cc1sc2nc(C3CCCCC3)nc(SCC(=O)N3CC(=O)Nc4ccccc43)c2c1C,-3%,-6,-1,0%
CCOC(=O)c1cc2c(N)c(C(=O)c3cc(C#N)c(SC)nc3C)sc2nc1C,0%,17,1,40µM*
Cc1ccc(S(=O)(=O)N(C)C[C@H]2Oc3ccc(NC(=O)Nc4c(C)noc4C)cc3CC(=O)N([C@@H](C)CO)C[C@@H]2C)cc1,?,16,.,.
Cc1ccccc1OCC(=O)Nc1c2c(nn1C(C)(C)C)CS(=O)(=O)C2,7%,11,.,8%
COc1ccc(-c2cc(C(F)(F)F)n3ncc(C(=O)N(C)Cc4ccccc4)c3n2)cc1,15µM*,-4,-2,5%
O=C(N/N=C/C=C/c1ccco1)/C(=C/c1ccccc1)NC(=O)c1ccccc1,1%,8,2,45µM*
CN1C[C@@H]2[C@@H]3C(=O)N(C)C(=O)[C@@H]3[C@](C)(C1=O)N2C(=O)c1ccc(Cl)cc1,.,-19,.,.
CCOC(=O)[C@H]1[C@H]2COc3ccc(C)cc3[C@@H]2N2C(=O)c3cc(Br)ccc3NC(=O)[C@@]12C,-21%,-4,.,.
Cc1ccc(N=Cc2c(O)ccc3ccccc23)cc1F,?,-11,-47*,-17%
O=C(Nc1ccc([N+](=O)[O-])cn1)c1cc(-c2cccc(Br)c2)nc2ccccc12,0%,0,-2,6%
Cc1ccc(Sc2c(O)c3ccccc3n(C)c2=O)cc1,-29%,0,2,2%
COc1ccccc1CNc1nc(-c2ccoc2)nc2ccccc12,.,.,4,-4%
O=C(CSc1nnc(-c2ccccn2)n1Cc1ccccc1)Nc1ccc2c(c1)OCO2,21µM*,-1,0,-6%
O=C(Nc1cc(C(F)(F)F)ccc1N1CCOCC1)C1=NN(c2ccccc2)C(=O)CC1,-5%,6,.,-1%
COc1ccc(Cl)cc1S(=O)(=O)n1c([N+](=O)[O-])cnc1C,0%,2,0,71µM*
COC(=S)N/C(=N\S(=O)(=O)c1ccc(Cl)cc1)c1ccccc1,-2%,-3,0,22µM*
CCCNC(=O)C(Cc1cccc(OC)c1)NC(=O)c1ccc(C(C)(C)C)cc1 (configuration not stated),?,-5,.,.
Cc1csc(N/N=C\c2cccnc2)n1,?,21,1,56µM*
O=C1C(Nc2ccc(O)cc2)=C/C(=N/S(=O)(=O)c2cccs2)c2ccccc21,6.5µM*,0,-37*,-4%
CN(c1ccc(OCC(=O)NC2CCC(O)CC2)cc1)S(=O)(=O)c1ccc(Cl)cc1 (configuration not stated),-2%,13,.,.
CC1(C)Cc2c(sc3ncn(N)c(=N)c23)CO1,-14%,-4,4,-11%
O=C(C[C@H]1C/C=C/CC[C@H](Cc2ccc(F)cc2)C(=O)O[C@H](c2ccccc2)CNC1=O)NCCO,-7%,2,.,.

# From PubChem
